{"source": "PubChem BioAssay AID2732", "about": "(Emory University Molecular Libraries Screening Center, 2010)", "note": "Hit rate of the full screen: of about 220,000 compounds, about 8,200 (3.7%) were called active. The full list was thinned out, with actives kept by preference. Values without a mark were called inactive.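 The calls were made as follows: active = compounds that reduced the stress-induced luciferase reporter signal by more than about 70% of percent inhibition (limit read from the data); inactive = the rest.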 Residues, ends and D or L forms follow the SMILES beside them. *: point of attachment. Bz = O=C(c1ccccc1)*", "data": [{"experiment": "blockers of ER-stress CHOP reporter expression – cell-based, unfolded protein response, luciferase reporter, primary screen (AID 2732);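 also: 0% = tunicamycin plus vehicle and 100% = wells without tunicamycin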", "conditions": "CHO-K1 CHOP-promoter luciferase, tunicamycin-induced, 15-18 h; at 10 µM; active compounds read high", "values": [{"smiles": "O=C(CN1CCN(Cc2ccccc2)CC1)NC(c1ccccc1)c1ccccc1", "inhibition": "-8.53%"}, {"smiles": "Cc1nnc2n1N=C(c1ccc3c(c1)NC(=O)CO3)CS2", "inhibition": "8.13%"}, {"smiles": "Cc1ccccc1NC(=O)Cc1nnc(SCC(=O)N2CCN(c3ccccc3)CC2)n1C", "inhibition": "26.1%"}, {"smiles": "CC(C)C(=O)N1CCN(c2nc(-c3ccccc3)c3c(c2C#N)CC(C)(C)OC3)CC1", "inhibition": "26.8%"}, {"smiles": "CCc1ccc2nc(Nc3ncc(C(C)=O)c(C)n3)nc(C)c2c1", "inhibition": "1.13%"}, {"smiles": "COc1ccc(CC(=O)NC(C)CCc2ccccc2)cc1", "note": "(configuration not stated)", "inhibition": "-12.2%"}, {"smiles": "FC(F)(F)c1ccnc(Oc2ccc(C3=NCCS3)cc2)c1", "inhibition": "1.85%"}, {"smiles": "O=c1c2ccccc2c(-c2ccc(F)cc2)nn1-c1ccc(C(F)(F)F)cc1", "inhibition": "75.1% (active)"}, {"smiles": "CCCCCCCN=C(C)c1ccccc1O", "inhibition": "-7.28%"}, {"smiles": "O=C(NCCc1ccccn1)c1cccnc1Oc1ccc(Cl)cc1", "inhibition": "18.1%"}, {"smiles": "Cc1cccc(NC(=O)c2ccc([N+](=O)[O-])o2)c1", "inhibition": "-27%"}, {"smiles": "Nc1nonc1-c1nc2ccccc2n1Cc1ccc(F)cc1", "inhibition": "84.3% (active)"}, {"smiles": "Cc1[nH]n(-c2ccc(Cl)cc2)c(=O)c1/C=N/n1c(C)nc2ccccc2c1=O", "inhibition": "26.2%"}, {"smiles": "O=C(O)C(NS(=O)(=O)c1cccc2nsnc12)c1ccccc1", "note": "(configuration not stated)", "inhibition": "16%"}, {"smiles": "O=C(CCc1ccccc1)Nc1ncc([N+](=O)[O-])s1", "inhibition": "-9.45%"}, {"smiles": "Cn1c(=O)c2c(-c3cccc(Br)c3)c(C#N)c(N)nc2n(C)c1=O", "inhibition": "3.49%"}, {"smiles": "N#CC(C(=O)c1ccc(S(=O)(=O)N2CCCCCC2)cc1)c1nc2ccccc2[nH]1", "note": "(configuration not stated)", "inhibition": "101% (active)"}, {"smiles": "Cc1ccc(C)c2c1cc(C)c1nnc(SCC(=O)Nc3cccc(C(=O)O)c3)n12", "inhibition": "-9.73%"}, {"smiles": "O=c1c(-c2ccccc2)coc2c(CN3CCOCC3)c(O)ccc12", "inhibition": "-10.6%"}, {"smiles": "O=C(CCC(=O)OCc1ccc(Cl)cc1)Nc1ccccc1", "inhibition": "0.59%"}, {"smiles": "Cc1ccc(C(=O)NNC(=O)c2cccs2)cc1", "inhibition": "-31.6%"}, {"smiles": "CCOC(=O)C1CCN(c2c(Nc3cc(C)cc(C)c3)c(=O)c2=O)CC1", "inhibition": "4.73%"}, {"smiles": "Cc1ccc(-c2nc3ccccc3[nH]c2=O)cc1", "inhibition": "-30.2%"}, {"smiles": "O=C(Nc1ccccc1)OCc1cc(-c2ccc(Cl)cc2)on1", "inhibition": "-15.4%"}, {"smiles": "Cc1ccc(N2CCN(S(=O)(=O)c3ccc(F)cc3)CC2)c(C)c1", "inhibition": "47.5%"}, {"smiles": "O=c1c(-c2ccccc2)coc2cc(O)ccc12", "inhibition": "15.5%"}, {"smiles": "Cc1cc(N2CCN(c3ccc(F)cc3)CC2)n2ncnc2n1", "inhibition": "1.35%"}, {"smiles": "CCCSc1ncccc1C(=O)O", "inhibition": "-2.65%"}, {"smiles": "Cc1ccc(NC(=O)COC(=O)CCc2nc3ccccc3n2-c2ccccc2)c(C)c1", "inhibition": "2.62%"}, {"smiles": "CCc1cc(C(=O)OC)c(NC(=O)CC2Sc3ccc(C(F)(F)F)cc3NC2=O)s1", "note": "(configuration not stated)", "inhibition": "72.2% (active)"}, {"smiles": "C/C(=N\\NC(=S)Nc1ccc(C)cc1)c1cc2ccccc2o1", "inhibition": "-20.3%"}, {"smiles": "O=C(NCc1ccccc1Cl)NC(=O)c1csc([N+](=O)[O-])c1", "inhibition": "-5.11%"}, {"smiles": "Cc1cccc(N(CC(=O)N=Nc2c(O)[nH]c3ccccc23)S(C)(=O)=O)c1C", "inhibition": "27%"}, {"smiles": "CSc1nc2sc3c(c2c(=O)[nH]1)CCc1ccccc1-3", "inhibition": "106% (active)"}, {"smiles": "COc1ccc(C(C(=O)NC(C)(C)C)N(C(=O)Cn2nnc3ccccc32)c2ccc(C(C)=O)cc2)cc1O", "note": "(configuration not stated)", "inhibition": "-13.6%"}, {"smiles": "COC(=O)CSc1nccc(-c2cccs2)n1", "inhibition": "-10.9%"}, {"smiles": "CCN1CCC2(CC1)N=C(c1ccc(F)cc1)C(=S)N2C(=O)c1ccc(C)cc1", "inhibition": "95.4% (active)"}, {"smiles": "Cc1cc(C)c2cc(CN(Cc3cccs3)Cc3nnnn3CC3CCCO3)c(=O)[nH]c2c1", "note": "(configuration not stated)", "inhibition": "76% (active)"}, {"smiles": "COc1ccc(-c2cc(C3CCN(c4ncccc4[N+](=O)[O-])CC3)[nH]n2)cc1", "inhibition": "75.9% (active)"}, {"smiles": "COC(=O)c1sc(NC(=S)NC(=O)c2ccc(C)cc2)nc1C", "inhibition": "-2.37%"}, {"smiles": "COc1cc(/C=C2/C(=O)ON=C2C)ccc1OCc1cccc(F)c1", "inhibition": "104% (active)"}, {"smiles": "O=C(NC(Cc1ccccc1)C(=O)N1CCCC1C(=O)O)c1ccccc1", "note": "(stereo not drawn) (Bz-Phe-Pro-OH; configuration not given here)", "inhibition": "-0.39%"}, {"smiles": "COc1ccc(NC(=O)Nc2ccc3nsnc3c2)cc1", "inhibition": "4.53%"}, {"smiles": "O=C(CNc1ccc(F)cc1F)NC(=O)NCc1ccco1", "inhibition": "10.8%"}, {"smiles": "CCOC(=O)CN(Cc1ccc(OC)c(OC)c1)S(=O)(=O)c1ccc(OC)cc1", "inhibition": "-1.05%"}, {"smiles": "CCN(CC)C(=O)c1sc(NC(=O)c2ccco2)c(C#N)c1C", "inhibition": "-5.34%"}, {"smiles": "CC(=O)/C(=N\\Nc1ccc(Cl)cc1Cl)Sc1cccc2cccnc12", "inhibition": "93.6% (active)"}, {"smiles": "COC(=O)c1ccc(COc2cc([N+](=O)[O-])cc3cccnc23)cc1", "inhibition": "5.56%"}, {"smiles": "O=c1cc(N2CCCCC2)c(-c2ccccc2)nn1Cc1cccc(F)c1", "inhibition": "74.7% (active)"}, {"smiles": "Cc1cc(NC(=O)CN2CCCC(C)C2)n(-c2nc3ccccc3s2)n1", "note": "(configuration not stated)", "inhibition": "52.1%"}, {"smiles": "CCCC(=O)NC(Nc1ccccc1OC)C(Cl)(Cl)Cl", "note": "(configuration not stated)", "inhibition": "21.3%"}, {"smiles": "N/C(=N\\S(=O)(=O)c1cc(C(F)(F)F)cc(C(F)(F)F)c1)c1cccs1", "inhibition": "34.7%"}, {"smiles": "CCCCNC(=O)c1c[nH]c2ccc(S(=O)(=O)Nc3ccc(OCC)cc3)cc2c1=O", "inhibition": "100% (active)"}, {"smiles": "COc1cc(/C=C2/C(=O)NN(c3ccc(F)cc3)C2=O)cc([N+](=O)[O-])c1O", "inhibition": "0.68%"}, {"smiles": "CCn1c(C(C)NC(=O)c2ccc(C)cc2)n[nH]c1=S", "note": "(configuration not stated)", "inhibition": "25.9%"}, {"smiles": "CC1=NNC(=O)C1CC(=O)N/N=C/c1ccncc1", "note": "(configuration not stated)", "inhibition": "9.24%"}, {"smiles": "CCN(CCNC(=O)C1=C(C)C(=O)OC12CCC(C)CC2)c1ccccc1", "note": "(configuration not stated)", "inhibition": "23.7%"}, {"smiles": "CC(C)Cc1ccc(C(C)C(=N)N)cc1", "note": "(configuration not stated)", "inhibition": "4.47%"}, {"smiles": "CCOC(=O)c1nnn(-c2nonc2OC)c1-c1ccccc1", "inhibition": "24.9%"}, {"smiles": "CCOC(=O)C1CCCN(C(=O)CN(c2ccc(OC)cc2)S(=O)(=O)c2c(C)noc2C)C1", "note": "(configuration not stated)", "inhibition": "10.8%"}, {"smiles": "COc1ccc(/C=C2\\SC(=N)N(c3ccc(F)cc3)C2=O)cc1", "inhibition": "38.3%"}, {"smiles": "O=C(N/N=C/c1ccco1)c1csc2c1CCCC2", "inhibition": "-20.7%"}, {"smiles": "CC1CCc2sc(C(=O)N/N=C/C3CCCCC3)cc2C1", "note": "(configuration not stated)", "inhibition": "71.4% (active)"}, {"smiles": "CCOC(=O)c1cc2cc(-c3c(C(=O)OCC)oc4cc(O)cc(O)c4c3=O)ccc2o1", "inhibition": "105% (active)"}, {"smiles": "Cc1ccc(N=C2NC(=O)/C(=C/C=C/c3ccco3)S2)cc1C", "inhibition": "84.4% (active)"}, {"smiles": "Cc1nc2c(ncn2-c2ccccc2)c(=O)n1NC(=O)CN1CCCC1", "inhibition": "9.81%"}, {"smiles": "C/C=C(/C)C(=O)OC1Cc2c(ccc3ccc(=O)oc23)OC1(C)C", "note": "(configuration not stated)", "inhibition": "74.3% (active)"}, {"smiles": "COc1cc(CN(C)Cc2nc3cc(C(F)(F)F)ccc3c(=O)[nH]2)ccc1OC(F)F", "inhibition": "34.5%"}, {"smiles": "COc1ccc(CCNC(=O)C(=O)NCC2CCNCC2)cc1OC", "inhibition": "-6.48%"}, {"smiles": "Cc1ccc(Nc2nc(N)nc(CSc3nnc(C)s3)n2)cc1", "inhibition": "-43.6%"}, {"smiles": "CCOC(=O)C1=C(CN2CCc3ccccc32)NC(=O)NC1c1cccc([N+](=O)[O-])c1", "note": "(configuration not stated)", "inhibition": "60.9%"}, {"smiles": "CS(=O)(=O)n1nc(-c2ccco2)nc1N", "inhibition": "42.4%"}, {"smiles": "Cc1ccc(SCCC(=O)Nc2cc(C)on2)cc1", "inhibition": "20.7%"}, {"smiles": "Cc1ccc(Nc2c3c(nc4ccccc24)CCC3)cc1", "inhibition": "17.5%"}, {"smiles": "O=S(=O)(c1ccc(F)cc1)N1CCN(Cc2ccccc2C(F)(F)F)CC1", "inhibition": "88% (active)"}, {"smiles": "CC(C)C(=O)Nc1ccc2oc(=O)ccc2c1", "inhibition": "8.38%"}, {"smiles": "C=C(C)CNC(=S)Nc1ccc(S(=O)(=O)Nc2cnc3ccccc3n2)cc1", "inhibition": "11.6%"}, {"smiles": "CCOc1ccc(-n2cnc3c(=O)[nH]c(N)nc32)cc1", "inhibition": "8.78%"}, {"smiles": "CN=C1C=C/C(=N/N=c2\\ccn(O)cc2C)C=C1C", "inhibition": "-15.3%"}, {"smiles": "COC(C[C@H](O)CC(=O)COCc1ccccc1)OC", "inhibition": "17.8%"}, {"smiles": "Clc1ccc(C[n+]2cc(-c3ccccc3)n3c2CCC3)cc1", "inhibition": "9.23%"}, {"smiles": "O=C(c1cccc2ccccc12)N1CCN(c2ccccc2F)CC1", "inhibition": "91.4% (active)"}, {"smiles": "COC(=O)c1sccc1NC(=S)Nc1ccc(C)cc1", "inhibition": "10.2%"}, {"smiles": "CCCCCCC(=O)N(O)C1CC(=O)N(c2ccccc2)C1=O", "note": "(configuration not stated)", "inhibition": "106% (active)"}, {"smiles": "Cc1cc(C(=O)Nc2c(C)n(C)n(-c3ccccc3)c2=O)cs1", "inhibition": "23.5%"}, {"smiles": "COc1ccc(CNC(=O)C(Cc2ccccc2)n2cccc2)cc1", "note": "(configuration not stated)", "inhibition": "9.45%"}, {"smiles": "Cc1ccc(-n2ncc3c(=O)n(-c4ccc(C)c(C)c4)c(-c4ccco4)nc32)cc1", "inhibition": "37.9%"}, {"smiles": "Cc1ccc2[nH]c(=O)c(-c3nc4c(C)cccn4c3NCc3ccco3)cc2c1", "inhibition": "95.7% (active)"}, {"smiles": "CCn1c2ccccc2c2cc(NC(=S)N3CCOCC3)ccc21", "inhibition": "30.3%"}, {"smiles": "NC(=O)c1sc2nc3c(c(-c4ccccc4)c2c1N)CCC3", "inhibition": "70.9% (active)"}, {"smiles": "O=C(Cc1cccc2ccccc12)NNC(=O)Nc1ccc(Cl)cc1", "inhibition": "13.2%"}, {"smiles": "CCc1c(C)sc(NC(=O)/C=C/c2ccc3c(c2)OCO3)c1C(=O)OC", "inhibition": "1.72%"}, {"smiles": "O=C(Nc1nnc(-c2ccco2)o1)c1ccc(S(=O)(=O)N2CCOCC2)cc1", "inhibition": "13.2%"}, {"smiles": "O=C(Nc1ccc(Cl)cc1)Nc1nnc(/C=C/c2ccccc2)s1", "inhibition": "46.8%"}, {"smiles": "CCNC(=S)N1CCN(CCN=CC2=C(O)CC(C)(C)CC2=O)CC1", "inhibition": "13%"}, {"smiles": "CC1(C)C2CCC1(C)C(OC(=O)CCn1ccnc1)C2", "note": "(configuration not stated)", "inhibition": "4.53%"}, {"smiles": "CC(=O)NC(CC(=O)Nc1nccs1)c1ccccc1", "note": "(configuration not stated)", "inhibition": "-2.49%"}, {"smiles": "COc1cccc(CNC(=O)Cc2csc(Nc3nc(=S)[nH]c4ccccc34)n2)c1", "inhibition": "49.7%"}, {"smiles": "O=C(CC(NC(=O)c1ccccc1)c1ccccc1)Nc1ccc(F)c(F)c1", "note": "(configuration not stated)", "inhibition": "105% (active)"}, {"smiles": "O=C(CSc1ncn[nH]1)Nc1nc(-c2cccc([N+](=O)[O-])c2)cs1", "inhibition": "7.63%"}, {"smiles": "Cc1ccc(NC(=O)CSc2nnc(COc3ccccc3C)o2)cc1", "inhibition": "39.4%"}, {"smiles": "CCN(CC)CCn1c(N)c(S(=O)(=O)c2ccccc2)c2nc3ccccc3nc21", "inhibition": "-7.46%"}]}]}
